Screening results (PubChem)
Glyco luc inh: blocks N-linked glycosylation in D54 reporter cells; D54 ERlucT glycosylation luciferase reporter, 24 h; percent of 100 nM tunicamycin response; reporter increase, % at 12.5 µM; 360,000 tested, 0.23% active; AID 588692;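 active = mean luciferase reporter signal, scaled so untreated is 0 and the glycosylation-blocking control 100, at or above a set limit in every replicate; inconclusive = mean reaches the limit but not every replicate does; inactive = mean below the limit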;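 also: luciferase carries N-glycosylation sites so blocking glycosylation raises the light; 0% = median of neutral control wells and 100% = median of 100 nM tunicamycin wells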
MITF TRPM1 inh: inhibitors of MITF-driven TRPM1 promoter in melanoma cells; SK-MEL-5 TRPM1 promoter luciferase, 24 h; inhibition, % at 12.5 µM; 330,000 tested, 0.83% active;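 active = mean inhibition across replicates of 60% or more, whatever share of single replicates reaches that level; inconclusive = some that reach 60%, reason not given; inactive = mean inhibition across replicates below 60%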
Wnt bcat act: activates Wnt/beta-catenin signaling in a reporter cell assay. activator, plate reader. activation, % at 9.35 µM. 300,000 tested, 1.2% active; in the data active = activation above about 30%, passing the limit was not always enough; inconclusive = no clear call, values can overlap the other calls;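 also: 0% = neutral control wells and 100% = positive control wells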
PfHsp90 set2: growth inhibition of yeast expressing Plasmodium Hsp90; S. cerevisiae expressing PfHsp90, BacTiter-Glo ATP, 48 h; yeast lacking PDR1 and PDR3 efflux regulators; inhibition, % at 9.4 µM; 310,000 tested, 0.32% active;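 active = every replicate shows inhibition above about 80%, whatever the replicate mean, limit read from the data; inconclusive = mean inhibition reaches the set limit but some replicate falls short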;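 also: 0% = DMSO neutral controls and 100% = 20 µM radicicol positive controls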
MITF TRPM1 HTS: MITF TRPM1 promoter activation in melanoma cells; SK-MEL-5 TRPM1-promoter luciferase, 24 h; % of positive control, neutral wells = 0; activation, % at 12.5 µM; 300,000 tested, 0.75% active; AID 588334;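 active = mean activation of at least 80% with every replicate also reaching 80%; inconclusive = mean reaches 80% but some replicate falls short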;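 also: 0% = neutral control wells and 100% = parthenolide positive control wells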
NSD2 HMT inh: NSD2 (human) methyltransferase inhibition; NSD2 peptide methylation, AlphaScreen, 120 min; 310,000 tested, 0.54% active; O96028; inhibition, % at 12.5 µM; in the data active = inhibition above about 50%
Target sequence (O96028 whole entry, looked up): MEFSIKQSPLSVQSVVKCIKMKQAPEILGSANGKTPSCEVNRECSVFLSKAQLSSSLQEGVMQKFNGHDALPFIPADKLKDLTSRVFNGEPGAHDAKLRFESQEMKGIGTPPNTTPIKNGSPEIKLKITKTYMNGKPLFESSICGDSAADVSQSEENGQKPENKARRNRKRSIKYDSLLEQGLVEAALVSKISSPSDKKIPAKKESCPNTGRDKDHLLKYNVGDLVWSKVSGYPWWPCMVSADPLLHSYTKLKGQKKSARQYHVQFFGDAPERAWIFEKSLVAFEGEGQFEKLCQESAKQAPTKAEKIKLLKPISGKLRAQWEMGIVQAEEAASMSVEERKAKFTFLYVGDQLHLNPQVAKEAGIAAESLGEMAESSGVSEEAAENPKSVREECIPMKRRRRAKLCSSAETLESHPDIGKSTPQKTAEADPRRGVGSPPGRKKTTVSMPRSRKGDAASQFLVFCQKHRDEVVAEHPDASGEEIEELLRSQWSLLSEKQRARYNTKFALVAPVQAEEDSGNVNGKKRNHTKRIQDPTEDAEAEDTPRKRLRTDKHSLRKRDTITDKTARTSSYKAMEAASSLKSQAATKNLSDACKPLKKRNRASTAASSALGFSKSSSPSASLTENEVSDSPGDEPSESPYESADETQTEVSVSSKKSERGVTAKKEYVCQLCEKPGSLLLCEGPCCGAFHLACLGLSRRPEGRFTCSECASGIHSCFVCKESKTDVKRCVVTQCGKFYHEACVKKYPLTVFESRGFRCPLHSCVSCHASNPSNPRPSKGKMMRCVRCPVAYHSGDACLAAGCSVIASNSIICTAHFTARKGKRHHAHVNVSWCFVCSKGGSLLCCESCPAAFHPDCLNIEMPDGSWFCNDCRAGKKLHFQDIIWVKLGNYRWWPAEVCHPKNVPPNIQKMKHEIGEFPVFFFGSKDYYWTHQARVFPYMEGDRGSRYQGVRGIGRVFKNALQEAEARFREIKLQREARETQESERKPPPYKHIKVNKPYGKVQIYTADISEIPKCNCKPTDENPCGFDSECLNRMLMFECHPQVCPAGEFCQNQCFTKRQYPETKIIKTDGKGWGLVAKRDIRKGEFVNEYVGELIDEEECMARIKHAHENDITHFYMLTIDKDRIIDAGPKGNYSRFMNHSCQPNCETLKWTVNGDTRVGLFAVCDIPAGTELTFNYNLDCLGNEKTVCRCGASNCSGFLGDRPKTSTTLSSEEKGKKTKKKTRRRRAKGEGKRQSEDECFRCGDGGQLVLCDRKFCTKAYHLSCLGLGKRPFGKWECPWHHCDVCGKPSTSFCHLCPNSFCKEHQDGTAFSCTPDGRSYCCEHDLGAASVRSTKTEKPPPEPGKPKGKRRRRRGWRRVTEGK
Starred values were filed as active, the others as inactive; ? = inconclusive; · = no result shown. This is a sample that favours compounds with a hit; in the whole collection about 2.9% have one here.

SMILES	Glyco luc inh	MITF TRPM1 inh	Wnt bcat act	PfHsp90 set2	MITF TRPM1 HTS	NSD2 HMT inh
COc1cc(/C=C2\CC/C(=C\c3cc(OC)c(O)c(OC)c3)C2=O)cc(OC)c1O	-1.3	67.6*	11.2	-5.4	-63.8	61.7*
COCc1[nH]nc2c1C(c1ccccc1)N(Cc1ccccc1)C2=O (stereo unspecified)	·	·	-0.6	·	·	0.4
CCC(C(=O)NC1CCCCCC1)n1nc(C)c2c(C)n(-c3ccccc3)nc2c1=O (stereo unspecified)	-2.1	10.7	-2.6	-29.1	-11.4	7.4
Cc1noc(C)c1COc1ccc(C(=O)Nc2cccnc2)cc1	1.6	0.8	-1.6	10.8	2.3	-1.4
COc1ccc(N=Nc2cc(-c3ccccc3)ccc2O)cc1	0.1	-0.7	1.1	20.1	2.9	34.5
O=C(N[C@@H](Cc1cccnc1)C(=O)N1CCC[C@H]1C(=O)NCCc1ccccc1Cl)c1ccc(Cl)cc1Cl	·	·	0.7	·	·	·
O=C(NCCc1cccc(F)c1)c1cc2ccccn2n1	·	·	·	·	·	10.7
O=C(Nc1ccc(Br)c(C(F)(F)F)c1)[C@@H]1CC=C[C@@H]2CCN(CC3CC3)C(=O)[C@@H]21	·	·	·	·	·	-3.5
COc1ccc(-c2nnc(SCC(=O)Nc3ccccc3OC)o2)cc1	-10.0	-62.6	19.2	3.2	70.2	-0.5
CNc1ccc(/C=C/C(=O)c2cccc3ccccc23)cc1[N+](=O)[O-]	45.7*	-10.5	0.2	-16.1	8.3	2.0
N/C(=N\OC(=O)c1ccc2c(c1)OCO2)c1ccncc1	-1.3	-59.5	55.1*	5.0	55.0	-3.9
COc1ccc(C(C[N+](=O)[O-])C2(c3ccc(OC)c(OC)c3)C(=O)c3ccccc3C2=O)cc1 (stereo unspecified)	-8.8	7.1	·	104.7*	-7.2	·
COc1cc2c(cc1NC(=O)CSc1ccccn1)oc1ccccc12	3.3	-88.4	·	·	94.6*	-0.8
Clc1ccc(OCc2nc3ccccc3[nH]2)cc1	-5.2	-82.2	10.9	3.3	88.0*	-5.4
Cc1cc(C)c2sc(N(CCCN(C)C)C(=O)c3ccc(S(=O)(=O)N(C)Cc4ccccc4)cc3)nc2c1	-5.5	56.7	-17.8	16.1	-57.3	-0.4
CCCc1cc2c(OC)ccc(O)c2c(=O)n1C	·	·	-1.5	·	·	·
Cn1c(=O)n(C)c2cc(NS(=O)(=O)c3ccccc3)ccc21	34.0*	11.2	·	-7.4	-13.2	1.0
CC1(C)CC(/C=C/c2ccccc2)=Nc2ccccc2N1	-0.2	-90.5	-4.5	1.6	95.0*	8.0
Cc1cccc(-c2cnn(-c3ccccc3)c2N)c1	1.2	-75.7	24.0	15.2	?	0.2
CC(=O)c1ccc(Nc2ccc(-c3ccccc3C)nn2)cc1	-1.9	-78.9	38.7*	·	85.1*	-0.3
Clc1ccc2nc(N3CCCCC3)[nH]c2c1	-7.6	-25.0	·	-33.9	28.1	-1.2
Cc1cc(NC(=O)OC2CCCCC2)ccc1[N+](=O)[O-]	-11.4	-105.1	16.0	-26.4	120.1*	-0.2
COc1ccc(C2CCCN2C(=S)Nc2ccc(C)cc2Cl)cc1OC (stereo unspecified)	-2.6	-11.2	3.8	22.0	12.4	1.9
O=C(N[C@H](Cc1ccccc1)C(=O)NCCCc1ccccc1)[C@H]1O[C@@H](n2ccc(=O)[nH]c2=O)[C@H](O)[C@@H]1O	·	·	-3.0	·	·	-1.0
Cc1oc(-c2ccccc2F)nc1CS(=O)CC(=O)NCc1ccc2c(c1)OCO2 (stereo unspecified)	2.2	·	42.8*	-8.4	·	·
O=C(c1ccco1)N1CCN(c2ccc(Cl)cc2)CC1	-0.7	-83.5	22.3	3.2	92.8*	0.5
c1ccc(NC2=Nc3cccc4cccc2c34)cc1	6.0	-15.9	0.4	-12.9	11.8	0.5
CC1=NN(c2ccccc2)C(=O)/C1=C/C=C/c1ccccc1	11.7	69.1*	1.4	15.7	-70.8	6.6
Cc1ccc(C(CNS(=O)(=O)c2ccc(Br)cc2)N2CCN(C)CC2)cc1 (stereo unspecified)	-0.9	79.5*	-3.0	·	-77.4	2.9
